Measured values published in ChEMBL document CHEMBL1961873, “Compounds: GSK PKIS; Assays: Nanosyn kinase panel” (2012).

How the values were obtained:
[1] = molecular target: Sphingosine kinase 1 (Homo sapiens) (UniProt Q9NYA1); settings: at 1 µM;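 note: mean SPHK1 inhibition value reported from the GSK PKIS kinase panel screen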
[2] = molecular target: T1, Sphingosine kinase 2 (Homo sapiens) (UniProt Q9NRA0); settings: at 0.1 µM
T1 sequence (whole entry): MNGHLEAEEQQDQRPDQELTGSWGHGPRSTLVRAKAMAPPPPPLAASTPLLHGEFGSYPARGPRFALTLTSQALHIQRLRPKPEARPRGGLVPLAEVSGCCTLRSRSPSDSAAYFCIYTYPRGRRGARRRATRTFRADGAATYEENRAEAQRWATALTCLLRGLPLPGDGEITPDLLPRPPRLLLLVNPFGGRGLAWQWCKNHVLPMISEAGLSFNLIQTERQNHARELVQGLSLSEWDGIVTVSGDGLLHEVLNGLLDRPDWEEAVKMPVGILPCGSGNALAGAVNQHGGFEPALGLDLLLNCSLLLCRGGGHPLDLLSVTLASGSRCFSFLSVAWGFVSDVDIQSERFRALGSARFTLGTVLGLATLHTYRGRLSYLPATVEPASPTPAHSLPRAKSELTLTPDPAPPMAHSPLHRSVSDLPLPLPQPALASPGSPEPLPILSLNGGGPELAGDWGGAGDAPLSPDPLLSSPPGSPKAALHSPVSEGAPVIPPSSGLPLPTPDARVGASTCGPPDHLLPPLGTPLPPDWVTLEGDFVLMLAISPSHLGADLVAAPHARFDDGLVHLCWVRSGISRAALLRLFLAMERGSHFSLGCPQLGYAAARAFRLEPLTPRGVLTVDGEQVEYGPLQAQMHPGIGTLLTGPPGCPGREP

[3] = molecular target: T1, Sphingosine kinase 2 (Homo sapiens); settings: at 1 µM
[4] = molecular target: Casein kinase II subunit alpha (Homo sapiens) (UniProt P68400); settings: at 0.1 µM
Chain of Casein kinase II subunit alpha (Homo sapiens) (P68400 whole entry, looked up): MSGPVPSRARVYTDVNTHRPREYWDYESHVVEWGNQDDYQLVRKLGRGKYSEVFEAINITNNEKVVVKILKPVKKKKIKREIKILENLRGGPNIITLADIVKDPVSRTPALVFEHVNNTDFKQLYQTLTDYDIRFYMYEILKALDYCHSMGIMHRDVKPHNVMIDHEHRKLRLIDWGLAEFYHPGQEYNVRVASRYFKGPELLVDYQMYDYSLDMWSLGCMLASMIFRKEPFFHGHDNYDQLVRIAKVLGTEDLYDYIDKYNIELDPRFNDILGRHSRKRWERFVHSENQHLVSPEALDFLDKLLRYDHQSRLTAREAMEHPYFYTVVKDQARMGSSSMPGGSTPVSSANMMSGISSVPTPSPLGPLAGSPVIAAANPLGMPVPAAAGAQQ

[5] = molecular target: Casein kinase II subunit alpha (Homo sapiens) (UniProt P68400); settings: at 1 µM
[6] = molecular target: T2, Inhibitor of nuclear factor kappa-B kinase subunit alpha (Homo sapiens) (UniProt O15111); settings: at 0.1 µM
T2 sequence (whole entry): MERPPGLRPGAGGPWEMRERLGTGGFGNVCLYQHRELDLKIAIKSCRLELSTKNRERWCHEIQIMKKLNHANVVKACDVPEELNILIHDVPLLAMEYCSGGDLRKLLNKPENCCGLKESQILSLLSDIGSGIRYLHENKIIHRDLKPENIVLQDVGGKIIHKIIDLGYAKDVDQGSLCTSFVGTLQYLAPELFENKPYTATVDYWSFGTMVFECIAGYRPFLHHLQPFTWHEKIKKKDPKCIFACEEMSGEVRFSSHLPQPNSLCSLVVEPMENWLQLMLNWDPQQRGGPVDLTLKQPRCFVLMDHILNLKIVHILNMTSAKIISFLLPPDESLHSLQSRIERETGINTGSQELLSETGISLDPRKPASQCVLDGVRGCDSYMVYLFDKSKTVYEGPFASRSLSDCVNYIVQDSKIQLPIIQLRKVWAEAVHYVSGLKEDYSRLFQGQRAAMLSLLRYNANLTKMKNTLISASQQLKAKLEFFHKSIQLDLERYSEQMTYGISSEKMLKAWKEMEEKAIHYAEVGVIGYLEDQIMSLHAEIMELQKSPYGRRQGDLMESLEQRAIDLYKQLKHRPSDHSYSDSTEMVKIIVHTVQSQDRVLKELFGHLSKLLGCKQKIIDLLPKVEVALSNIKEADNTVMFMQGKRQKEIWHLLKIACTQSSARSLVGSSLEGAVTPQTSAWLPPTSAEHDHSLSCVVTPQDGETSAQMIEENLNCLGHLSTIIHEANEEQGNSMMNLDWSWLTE

[7] = molecular target: T2, Inhibitor of nuclear factor kappa-B kinase subunit alpha (Homo sapiens); settings: at 1 µM
[8] = molecular target: T3, Inhibitor of nuclear factor kappa-B kinase subunit beta (Homo sapiens) (UniProt O14920); settings: at 0.1 µM
T3 sequence (whole entry): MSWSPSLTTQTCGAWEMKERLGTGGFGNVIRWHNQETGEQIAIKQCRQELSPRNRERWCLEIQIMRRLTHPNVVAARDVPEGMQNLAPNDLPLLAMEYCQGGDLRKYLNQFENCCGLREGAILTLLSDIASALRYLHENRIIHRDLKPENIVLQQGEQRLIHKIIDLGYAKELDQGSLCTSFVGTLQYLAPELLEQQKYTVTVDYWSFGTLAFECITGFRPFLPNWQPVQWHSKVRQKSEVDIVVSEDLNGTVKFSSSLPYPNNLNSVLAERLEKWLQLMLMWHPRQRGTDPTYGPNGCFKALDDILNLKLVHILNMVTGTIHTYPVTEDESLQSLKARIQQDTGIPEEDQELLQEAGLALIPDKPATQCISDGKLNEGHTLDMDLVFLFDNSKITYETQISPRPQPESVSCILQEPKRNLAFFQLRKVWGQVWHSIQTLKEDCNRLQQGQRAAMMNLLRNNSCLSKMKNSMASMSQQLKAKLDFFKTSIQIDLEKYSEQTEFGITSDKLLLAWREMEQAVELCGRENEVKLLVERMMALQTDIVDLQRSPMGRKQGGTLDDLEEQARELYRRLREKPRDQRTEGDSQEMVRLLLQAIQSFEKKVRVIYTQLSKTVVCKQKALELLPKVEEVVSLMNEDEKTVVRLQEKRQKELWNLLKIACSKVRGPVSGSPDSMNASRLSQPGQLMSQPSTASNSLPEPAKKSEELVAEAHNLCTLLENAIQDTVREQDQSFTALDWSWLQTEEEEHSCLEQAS

[9] = molecular target: T3, Inhibitor of nuclear factor kappa-B kinase subunit beta (Homo sapiens); settings: at 1 µM
[10] = molecular target: T4, Inhibitor of nuclear factor kappa-B kinase subunit epsilon (Homo sapiens) (UniProt Q14164); settings: at 0.1 µM
T4 sequence (whole entry): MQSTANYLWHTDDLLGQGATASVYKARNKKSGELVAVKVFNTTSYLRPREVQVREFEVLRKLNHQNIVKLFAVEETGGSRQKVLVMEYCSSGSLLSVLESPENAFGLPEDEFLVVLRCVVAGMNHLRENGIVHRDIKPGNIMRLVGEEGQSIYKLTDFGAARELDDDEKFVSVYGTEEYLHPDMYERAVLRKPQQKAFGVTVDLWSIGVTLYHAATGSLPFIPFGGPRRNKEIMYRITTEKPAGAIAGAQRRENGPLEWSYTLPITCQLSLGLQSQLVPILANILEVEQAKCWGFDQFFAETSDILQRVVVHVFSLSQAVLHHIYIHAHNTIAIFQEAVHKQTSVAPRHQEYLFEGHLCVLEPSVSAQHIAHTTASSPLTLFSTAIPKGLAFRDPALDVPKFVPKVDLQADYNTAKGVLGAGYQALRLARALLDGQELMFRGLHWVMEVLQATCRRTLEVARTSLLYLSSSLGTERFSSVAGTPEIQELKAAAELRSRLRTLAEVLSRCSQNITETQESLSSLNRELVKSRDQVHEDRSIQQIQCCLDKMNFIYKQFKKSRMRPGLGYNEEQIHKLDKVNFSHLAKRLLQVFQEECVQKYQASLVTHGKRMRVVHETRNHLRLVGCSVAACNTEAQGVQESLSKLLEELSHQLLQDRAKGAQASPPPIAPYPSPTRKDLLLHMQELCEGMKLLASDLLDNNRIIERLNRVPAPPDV

[11] = molecular target: T4, Inhibitor of nuclear factor kappa-B kinase subunit epsilon (Homo sapiens); settings: at 1 µM
[12] = molecular target: T5, Serine/threonine-protein kinase Nek1 (Homo sapiens) (UniProt Q96PY6); settings: at 0.1 µM
T5 sequence (whole entry): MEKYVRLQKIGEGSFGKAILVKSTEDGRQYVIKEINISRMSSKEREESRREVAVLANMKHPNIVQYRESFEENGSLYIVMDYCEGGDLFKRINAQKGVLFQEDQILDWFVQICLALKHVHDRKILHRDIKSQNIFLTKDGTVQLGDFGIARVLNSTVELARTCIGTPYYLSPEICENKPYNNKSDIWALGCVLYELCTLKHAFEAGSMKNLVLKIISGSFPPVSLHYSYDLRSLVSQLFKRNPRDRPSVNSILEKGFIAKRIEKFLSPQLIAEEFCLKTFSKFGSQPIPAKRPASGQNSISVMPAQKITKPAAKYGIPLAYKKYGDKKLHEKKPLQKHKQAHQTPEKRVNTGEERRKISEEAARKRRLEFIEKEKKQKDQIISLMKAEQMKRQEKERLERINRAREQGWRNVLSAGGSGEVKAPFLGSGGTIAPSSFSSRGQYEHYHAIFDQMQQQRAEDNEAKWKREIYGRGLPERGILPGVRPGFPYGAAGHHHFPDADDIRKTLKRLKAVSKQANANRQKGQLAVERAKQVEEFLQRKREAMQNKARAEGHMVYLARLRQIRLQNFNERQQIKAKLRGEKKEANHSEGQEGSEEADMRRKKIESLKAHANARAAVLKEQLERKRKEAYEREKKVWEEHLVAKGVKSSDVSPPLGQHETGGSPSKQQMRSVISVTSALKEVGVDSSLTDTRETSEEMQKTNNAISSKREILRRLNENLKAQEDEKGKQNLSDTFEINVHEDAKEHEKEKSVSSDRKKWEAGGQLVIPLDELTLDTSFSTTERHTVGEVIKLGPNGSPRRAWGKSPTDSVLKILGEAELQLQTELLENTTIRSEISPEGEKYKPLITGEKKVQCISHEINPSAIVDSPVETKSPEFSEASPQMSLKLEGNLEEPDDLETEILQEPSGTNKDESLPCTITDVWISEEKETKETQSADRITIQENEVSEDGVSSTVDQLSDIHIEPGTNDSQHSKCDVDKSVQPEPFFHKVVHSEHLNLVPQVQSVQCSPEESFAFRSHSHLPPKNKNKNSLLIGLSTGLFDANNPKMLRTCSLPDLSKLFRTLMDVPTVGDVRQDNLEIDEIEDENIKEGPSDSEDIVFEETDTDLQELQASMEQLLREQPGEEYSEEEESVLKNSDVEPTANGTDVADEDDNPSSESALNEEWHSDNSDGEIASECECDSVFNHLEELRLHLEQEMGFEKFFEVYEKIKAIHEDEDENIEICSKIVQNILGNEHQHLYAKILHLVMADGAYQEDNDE

[13] = molecular target: T5, Serine/threonine-protein kinase Nek1 (Homo sapiens); settings: at 1 µM
[14] = molecular target: T6, Serine/threonine-protein kinase Nek2 (Homo sapiens) (UniProt P51955); settings: at 0.1 µM
T6 sequence (whole entry): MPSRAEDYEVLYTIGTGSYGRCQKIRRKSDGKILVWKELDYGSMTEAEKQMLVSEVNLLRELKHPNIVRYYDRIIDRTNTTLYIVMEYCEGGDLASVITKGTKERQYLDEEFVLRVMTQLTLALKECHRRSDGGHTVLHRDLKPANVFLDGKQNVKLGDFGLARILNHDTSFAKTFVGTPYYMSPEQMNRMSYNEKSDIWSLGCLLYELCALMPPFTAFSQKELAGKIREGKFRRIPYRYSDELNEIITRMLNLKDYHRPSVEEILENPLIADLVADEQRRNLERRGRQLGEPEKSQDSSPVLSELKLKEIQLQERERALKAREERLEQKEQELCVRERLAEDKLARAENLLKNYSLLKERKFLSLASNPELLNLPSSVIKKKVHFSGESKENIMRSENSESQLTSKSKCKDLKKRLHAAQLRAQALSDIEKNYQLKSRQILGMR

[15] = molecular target: T6, Serine/threonine-protein kinase Nek2 (Homo sapiens); settings: at 1 µM
[16] = molecular target: Serine/threonine-protein kinase Nek6 (Homo sapiens) (UniProt Q9HC98); settings: at 0.1 µM
Chain of Serine/threonine-protein kinase Nek6 (Homo sapiens) (Q9HC98 whole entry): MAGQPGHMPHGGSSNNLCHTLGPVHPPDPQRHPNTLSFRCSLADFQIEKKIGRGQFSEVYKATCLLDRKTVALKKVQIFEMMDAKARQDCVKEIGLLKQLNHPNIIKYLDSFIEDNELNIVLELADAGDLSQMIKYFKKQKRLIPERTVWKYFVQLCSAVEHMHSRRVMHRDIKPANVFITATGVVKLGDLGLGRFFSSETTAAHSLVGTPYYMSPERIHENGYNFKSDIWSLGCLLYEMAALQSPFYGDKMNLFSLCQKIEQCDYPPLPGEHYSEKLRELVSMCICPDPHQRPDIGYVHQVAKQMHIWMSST

[17] = molecular target: Serine/threonine-protein kinase Nek6 (Homo sapiens) (UniProt Q9HC98); settings: at 1 µM
[18] = molecular target: Serine/threonine-protein kinase Nek7 (Homo sapiens) (UniProt Q8TDX7); settings: at 0.1 µM
Chain of Serine/threonine-protein kinase Nek7 (Homo sapiens) (Q8TDX7 whole entry, looked up): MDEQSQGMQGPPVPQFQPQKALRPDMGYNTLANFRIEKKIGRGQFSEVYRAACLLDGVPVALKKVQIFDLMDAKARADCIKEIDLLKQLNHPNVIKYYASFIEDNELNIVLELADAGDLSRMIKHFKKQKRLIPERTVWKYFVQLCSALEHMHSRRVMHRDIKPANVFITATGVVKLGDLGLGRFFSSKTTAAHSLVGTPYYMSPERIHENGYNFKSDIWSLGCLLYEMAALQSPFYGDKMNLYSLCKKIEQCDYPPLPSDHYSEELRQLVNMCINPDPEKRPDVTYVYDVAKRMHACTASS

[19] = molecular target: Serine/threonine-protein kinase Nek7 (Homo sapiens) (UniProt Q8TDX7); settings: at 1 µM
[20] = molecular target: T7, Serine/threonine-protein kinase Nek9 (Homo sapiens) (UniProt Q8TD19); settings: at 0.1 µM;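 note: reported value is the mean percent inhibition of NEK9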
T7 sequence (whole entry): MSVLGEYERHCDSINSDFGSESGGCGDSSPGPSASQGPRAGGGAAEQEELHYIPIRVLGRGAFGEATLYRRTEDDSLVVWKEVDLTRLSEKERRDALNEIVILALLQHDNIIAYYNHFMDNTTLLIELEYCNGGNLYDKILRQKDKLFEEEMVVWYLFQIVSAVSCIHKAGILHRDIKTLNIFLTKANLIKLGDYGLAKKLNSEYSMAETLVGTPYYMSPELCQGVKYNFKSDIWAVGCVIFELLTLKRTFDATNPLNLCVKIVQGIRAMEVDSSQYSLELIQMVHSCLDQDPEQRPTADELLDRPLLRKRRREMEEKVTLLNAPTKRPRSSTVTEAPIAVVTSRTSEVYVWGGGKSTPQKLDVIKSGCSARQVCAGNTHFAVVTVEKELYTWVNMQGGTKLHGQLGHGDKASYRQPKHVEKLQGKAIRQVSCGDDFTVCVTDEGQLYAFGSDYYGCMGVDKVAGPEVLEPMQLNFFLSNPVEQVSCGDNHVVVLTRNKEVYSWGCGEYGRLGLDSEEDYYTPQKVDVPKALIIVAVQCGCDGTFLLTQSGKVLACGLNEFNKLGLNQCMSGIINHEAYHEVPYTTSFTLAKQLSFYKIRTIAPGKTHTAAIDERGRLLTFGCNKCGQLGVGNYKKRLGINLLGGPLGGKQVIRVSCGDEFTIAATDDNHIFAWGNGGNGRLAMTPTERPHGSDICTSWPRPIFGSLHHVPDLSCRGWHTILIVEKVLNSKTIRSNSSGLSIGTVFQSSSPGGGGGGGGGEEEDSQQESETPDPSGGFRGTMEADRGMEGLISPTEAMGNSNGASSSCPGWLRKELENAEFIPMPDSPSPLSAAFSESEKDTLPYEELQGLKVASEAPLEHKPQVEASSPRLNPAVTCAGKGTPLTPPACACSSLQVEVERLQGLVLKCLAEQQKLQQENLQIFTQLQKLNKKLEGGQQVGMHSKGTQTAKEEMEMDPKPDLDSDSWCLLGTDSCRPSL

Chain of Sphingosine kinase 1 (Homo sapiens) (Q9NYA1 whole entry): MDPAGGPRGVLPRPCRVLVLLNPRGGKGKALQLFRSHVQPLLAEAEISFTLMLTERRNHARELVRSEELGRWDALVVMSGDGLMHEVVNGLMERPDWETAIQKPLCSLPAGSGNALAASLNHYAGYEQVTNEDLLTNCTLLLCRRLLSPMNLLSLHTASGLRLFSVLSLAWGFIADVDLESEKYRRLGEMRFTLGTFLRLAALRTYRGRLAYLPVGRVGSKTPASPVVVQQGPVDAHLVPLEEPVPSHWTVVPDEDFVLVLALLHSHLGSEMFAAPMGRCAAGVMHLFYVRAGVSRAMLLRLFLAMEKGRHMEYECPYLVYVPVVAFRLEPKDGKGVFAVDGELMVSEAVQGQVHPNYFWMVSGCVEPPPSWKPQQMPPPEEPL

SMILES | inhibition [1] [%] | inhibition [2] [%] | inhibition [3] [%] | inhibition [4] [%] | inhibition [5] [%] | inhibition [6] [%] | inhibition [7] [%] | inhibition [8] [%] | inhibition [9] [%] | inhibition [10] [%] | inhibition [11] [%] | inhibition [12] [%] | inhibition [13] [%] | inhibition [14] [%] | inhibition [15] [%] | inhibition [16] [%] | inhibition [17] [%] | inhibition [18] [%] | inhibition [19] [%] | inhibition [20] [%]
COc1cc2ncn(-c3cc(OCc4ccccc4Cl)c(C(N)=O)s3)c2cc1OC | -2.81 | 5.21 | -4.96 | 2.2 | 9.54 | -1.84 | 5.14 | 1.96 | 1.01 | 0.65 | 2.71 | 3.45 | 15.5 | 3.49 | 37.3 | 1.95 | -3.5 | 4.31 | 1.21 | 9.22
Nc1ncnc2occ(-c3ccc(NC(=O)Nc4cccc(C(F)(F)F)c4)cc3)c12 | -6.26 | 0.27 | 1.95 | 7.18 | 4.76 | 6.44 | 11.1 | 6.2 | 7.53 | 8.03 | 9.66 | 7.14 | 41.9 | 6.56 | 7.21 | 2.78 | 1.33 | 2.42 | -0.46 | 5.7
